CF NFkB block – blocks PAF-induced NF-kB reporter in cystic fibrosis cells; KKLEB NF-kB-GFP reporter, GFP fluorescence overnight; inhibition, % at 5 µM; actives 0.86% (n = 360,000);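 active means at least 50% inhibition at 5 µM, scaled per plate between neutral and stimulator controls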;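 further: PAF is a Pseudomonas aeruginosa culture filtrate used as stimulus; plate controls were PAF-stimulated DMSO wells for no effect and unstimulated DMSO wells for full effect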
LGR2 antag – Drosophila LGR2 receptor signaling inhibition; actives 0.35% (n = 380,000); inhibition, % at 9.99 µM; HEK293 LGR2, CRE-luciferase, bursicon-stimulated, 4 h; AID 720647;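 active means drop in luminescence signal, shown as inhibition above about 50% in the replicate tests, limit read from the data, passing the limit was not always enough; inconclusive means probably only some replicates passing the limit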;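 further: agonist challenge used bursicon conditioned medium at about half maximal strength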
Mdm2 MdmX PPI – inhibitors of human Mdm2/MdmX interaction | SaOS-2 split-luciferase Mdm2/MdmX complementation, luminescence | inhibition, % at 8 µM | actives 3% (n = 330,000);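 active means inhibition of at least 50% at 8 µM in the primary screen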
Target sequence (O15151 whole entry, looked up): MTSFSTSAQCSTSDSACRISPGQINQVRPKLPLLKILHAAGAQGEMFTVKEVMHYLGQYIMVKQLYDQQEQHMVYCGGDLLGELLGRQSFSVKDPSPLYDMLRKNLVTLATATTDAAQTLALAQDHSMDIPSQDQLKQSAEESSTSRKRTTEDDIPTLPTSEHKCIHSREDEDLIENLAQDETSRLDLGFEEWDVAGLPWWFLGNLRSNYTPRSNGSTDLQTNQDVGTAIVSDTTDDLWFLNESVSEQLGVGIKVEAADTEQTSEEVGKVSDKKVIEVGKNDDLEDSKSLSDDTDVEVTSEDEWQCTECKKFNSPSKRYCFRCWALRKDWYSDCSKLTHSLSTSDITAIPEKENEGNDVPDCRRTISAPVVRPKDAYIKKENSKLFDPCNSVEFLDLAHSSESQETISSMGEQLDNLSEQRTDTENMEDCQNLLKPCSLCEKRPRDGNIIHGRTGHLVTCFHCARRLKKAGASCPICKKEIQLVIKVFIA
Target sequence (Q00987 whole entry, looked up): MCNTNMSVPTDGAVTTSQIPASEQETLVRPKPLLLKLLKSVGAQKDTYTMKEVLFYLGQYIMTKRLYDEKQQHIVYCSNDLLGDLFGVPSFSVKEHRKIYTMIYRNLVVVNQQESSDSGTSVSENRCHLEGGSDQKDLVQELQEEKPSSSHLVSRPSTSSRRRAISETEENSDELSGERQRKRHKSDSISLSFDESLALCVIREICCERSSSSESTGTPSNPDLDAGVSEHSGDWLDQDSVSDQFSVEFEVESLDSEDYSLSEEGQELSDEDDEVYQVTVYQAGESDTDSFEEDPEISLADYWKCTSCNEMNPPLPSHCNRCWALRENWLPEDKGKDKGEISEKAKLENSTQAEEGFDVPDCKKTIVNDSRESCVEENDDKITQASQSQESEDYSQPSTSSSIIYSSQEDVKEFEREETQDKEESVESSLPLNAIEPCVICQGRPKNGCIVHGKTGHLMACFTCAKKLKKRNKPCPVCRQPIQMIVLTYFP
Peg3 prom inh – inhibitors of Peg3 promoter | HeLa PEG-Prom luciferase reporter, luminescence, overnight | inhibition, % at 20 µM | actives 1.7% (n = 360,000) | AID 588405;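 active means inhibition of at least 50% at 20 µM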
HSP90 refold inh – blocks HSP90-mediated luciferase refolding in reticulocyte lysate; Rabbit reticulocyte lysate, luciferase refolding luminescence, 3 h; actives 0.91% (n = 290,000); inhibition, % at 5.6 µM; AID 1789;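 active means inhibition above the screen-wide mean plus 3 SD, computed separately per campaign, cut at about 16% in these data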;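 further: 0% = DMSO wells and 100% = 60 µM geldanamycin wells; inhibitors lower the luminescence because luciferase stays unfolded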
KKLEB cytotox – reduces viability of KKLEB cystic fibrosis airway cells. KKLEB CF airway cells viability, ATPlite luminescence, overnight; active compounds read low; cells stimulated with P. aeruginosa culture filtrate. activity change (cytotoxicity), % at 5 µM. actives 0.36% (n = 360,000). AID 602141;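 active means corrected activity change at or below -50% at 5 µM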
Mdm2-MdmX conf – confirmation of human Mdm2/MdmX interaction inhibitors | Mdm2-MdmX binding, luminescent assay | actives 55% (n = 10,000) | shares compounds with Mdm2 MdmX PPI | AID 489028 | inhibition, % at 8 µM; in the data active means inhibition above about 40%
FLuc counter – counter-screen for Mdm2/MdmX inhibitors: full-length luciferase; shares compounds with Mdm2 MdmX PPI; SaOS-2 full-length luciferase counterscreen, luminescence; inhibition, % at 8 µM; actives 77% (n = 6,200);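 active means mean inhibition at 8 µM reaching about 37%, which flags the compound as non-specific, limit read from the data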;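 further: p53-null SaOS-2 cells with luciferase driven by a doxycycline-inducible promoter; compound on cells about two nights before reading with doxycycline added after day one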
* = called active by the depositor; ? = inconclusive; . = not tested or not shown. Sampled rows, rich in hits. Any-hit rate of the full collection: about 3.6%.

SMILES | CF NFkB block | LGR2 antag | Mdm2 MdmX PPI | Peg3 prom inh | HSP90 refold inh | KKLEB cytotox | Mdm2-MdmX conf | FLuc counter
O=C1c2ccc3c4c(ccc(c24)C(=O)N1NC(=O)C(F)(F)F)CC3 | -27.8 | 11.3 | 24.0 | -7.7 | -0.7 | -4.0 | . | .
COCCn1c(C)cc(C(=O)CSc2n[nH]c(N)n2)c1C | -2.1 | . | 9.3 | -27.1 | -2.9 | 7.6 | . | .
CCc1ccc(S(=O)(=O)Nc2cccc(-c3ccc4nnc(C)n4n3)c2)s1 | -35.4 | 6.2 | 55.3* | -3.3 | . | -20.8 | 52.9* | 85.0*
CCOC(=O)C1CCCN(C(c2ccccn2)c2c(C)[nH]c3ccccc23)C1 (stereo not drawn) | 9.2 | . | 52.8* | 8.1 | -0.7 | 1.1 | 3.7 | .
CN1CCN(c2ccc(NC(=O)COc3ccccc3[N+](=O)[O-])cc2)CC1 | -2.7 | 7.2 | -12.3 | 11.3 | 4.1 | -2.0 | . | .
COc1ccc(C(=O)Nc2cccc3c2CCCC3)cc1 | -3.6 | -2.0 | 51.1* | -43.3 | 1.2 | -3.4 | 34.6 | 73.8*
CC(C)C[C@H](NC(=O)c1[nH]cnc1C(=O)Nc1ccc(CNC(=O)OC(C)(C)C)cc1)C(=O)OCc1ccccc1 | -39.0 | 9.5 | 26.3 | 38.7 | . | 13.7 | . | .
N#CCSc1nc2cc(C(=O)N3CCCC3)ccc2c(=O)n1Cc1ccccc1 | 19.6 | . | 12.6 | 26.4 | 2.0 | -14.3 | . | .
O=C1c2ccccc2NC(c2ccc(Cl)cc2Cl)N1O (stereo not drawn) | 2.5 | . | 65.2* | 34.7 | 0.5 | 8.0 | 46.1* | 30.7
COCCn1c(C)cc(O)c(C(=O)Nc2cccc(Cl)c2)c1=O | -6.9 | -0.8 | 64.9* | -3.9 | -3.4 | 5.6 | 51.8* | 41.6*
Cc1ccc(Cn2ccc(NC(=O)c3cc4nc5c(c(C(F)(F)F)n4n3)CCc3ccccc3-5)n2)cc1 | . | . | . | . | -4.8 | . | . | .
CCCNC(=O)N1C[C@H]2[C@@H](c3ccccc31)[C@H](CO)N2Cc1cc(F)ccc1F | . | -3.0 | . | . | . | . | . | .
C[C@@H]1CCCCO[C@@H](CN(C)C(=O)Cc2ccccc2)[C@H](C)CN([C@H](C)CO)C(=O)c2cc(NS(=O)(=O)c3cccs3)ccc2O1 | . | 10.1 | . | . | . | . | . | .
CCN(CC)CCC(=O)N1c2ccccc2CCc2ccc(NC(=O)OC)cc21 | -5.9 | 2.4 | 5.9 | 8.4 | -1.2 | -5.8 | . | .
COc1ccc(C#Cc2cnc3c(c2)C(=O)N([C@@H](C)CO)C[C@H](C)[C@@H](CN(C)C(=O)CN(C)C)O3)cc1 | . | 4.4 | . | . | . | . | . | .
CCN(CC)C(=O)Oc1ccc(Cl)c2cccnc12 | 16.6 | -0.7 | 4.4 | -5.7 | -2.5 | -4.4 | . | .
Cc1cccc(NC2=C(NCCO)C(=O)c3ccccc3C2=O)c1 | 1.1 | -67.5 | -19.0 | -19.7 | 2.5 | 0.8 | . | .
CN(C)C(=O)[C@@H]1[C@@H](CO)[C@@H]2Cn3c(ccc(-c4cncnc4)c3=O)[C@@H]2N1Cc1cc(F)ccc1F | . | -7.4 | . | . | . | . | . | .
COc1ccc(CN(C)C[C@@H]2Oc3ccc(N(C)C)cc3CC(=O)N([C@@H](C)CO)C[C@H]2C)cc1 | . | 5.9 | . | . | . | . | . | .
O=c1cc(Nc2ccc3c(c2)OCCO3)[nH]c(=O)n1-c1ccc(Br)cc1 | 7.6 | . | 55.1* | -18.2 | 0.7 | 2.8 | 6.4 | .
O=C(Nc1ccc2c(c1)[C@@H]1C[C@H](CC(=O)N3CCCCC3)O[C@H](CO)[C@@H]1O2)Nc1ccccc1F | . | -2.1 | . | . | . | . | . | .
O=C(Nc1ccc(NC(=O)c2sc3ccccc3c2Cl)cc1Cl)c1ccco1 | -8.0 | -4.5 | 89.1* | -41.8 | -1.8 | -8.1 | 22.9 | .
O=C(Cn1cnc2sc(-c3ccccc3)cc2c1=O)NCCc1ccccc1 | -0.3 | -23.6 | 92.7* | 27.2 | -0.6 | -2.5 | 35.0 | 97.6*
CCc1ccc(C(O)(CC(C)C)C(CN2CCOCC2)c2ccccc2)cc1 (stereo not drawn) | 2.3 | 20.7 | 83.0* | 53.9* | 1.2 | 7.6 | 85.2* | 27.2
O=C1CC(=C(c2ccccc2)c2ccccc2)C(=O)N1CCCCN1CCN(c2cccc(Cl)c2)CC1 | 6.7 | . | 60.3* | 50.1* | 2.7 | 4.0 | 36.6 | .
SMILES | CF NFkB block | LGR2 antag | Mdm2 MdmX PPI | Peg3 prom inh | HSP90 refold inh | KKLEB cytotox | Mdm2-MdmX conf | FLuc counter
C[C@H]1CCCCO[C@H](CN(C)S(=O)(=O)c2ccc(Cl)cc2)[C@@H](C)CN([C@@H](C)CO)C(=O)c2cc(NS(=O)(=O)c3ccccc3)ccc2O1 | . | -4.9 | . | . | . | . | . | .
C=Cn1ccnc1P(=S)(c1ccc2c(c1)c1ccccc1n2CC)c1nccn1C=C | 12.0 | 7.2 | 66.6* | 43.9 | -8.3 | -6.2 | 63.2* | 55.9*
C[C@@H]1CN([C@@H](C)CO)C(=O)c2cc(Br)cnc2O[C@@H]1CN(C)C(=O)c1ccccc1F | . | -5.7 | . | . | . | . | . | .
Cc1ccc(-c2nn3c(C)nnc3s2)cc1NCc1c(F)cccc1Cl | -24.1 | . | 81.4* | -5.5 | -3.9 | -2.6 | 66.5* | 56.5*
COc1ccccc1-c1cn(CC[C@@H]2CC[C@H](NC(=O)c3cnccn3)[C@@H](CO)O2)nn1 | . | 21.3 | . | . | . | . | . | .
Cc1ccc(N2C(=O)N3[C@H](c4ccc(F)cc4)[C@@H]4C(=O)N(C5CCCCC5)C(=O)[C@@H]4[C@]3(Cc3ccccc3)C2=O)cc1 | 3.0 | -1.1 | 60.9* | -12.7 | 1.2 | -19.3 | 70.0* | 57.3*
Cc1c(C(=O)Nc2nonc2-c2ccc(F)cc2)oc2ccc(F)cc12 | 17.3 | 17.8 | 85.8* | 39.1 | -2.2 | -17.0 | 76.5* | 52.0*
CCOc1ccc(C(=O)Nc2cccc(-c3nc4cccnc4o3)c2)cc1Cl | -7.9 | . | 56.5* | 90.0* | -1.4 | 8.6 | 54.5* | 42.2*
COc1ccc(NC(=O)NNC(=O)c2ccc(-c3ccccc3)cc2)cc1 | -9.1 | -0.6 | 59.1* | -2.4 | -4.2 | -17.3 | 28.3 | .
Cc1ccc(S(=O)(=O)c2cc3c(=O)n4ccccc4nc3n(C)c2=N)cc1C | 2.9 | -5.5 | 86.5* | 19.7 | 4.6 | -2.8 | 24.1 | .
O=C(Cn1cnc2c(nnn2-c2cccc(F)c2)c1=O)Nc1ccc2c(c1)OCCO2 | 10.5 | 13.7 | 52.1* | 23.2 | -0.8 | 0.7 | 20.7 | .
Cc1oc(-c2ccc(Cl)cc2)nc1CN1CCC(C(=O)NCCCN2CCCC2=O)CC1 | -3.2 | 15.7 | 21.2 | 6.1 | 1.4 | -6.3 | . | .
COc1cc(/C=N/NC(=O)c2cncc(Br)c2)cc([N+](=O)[O-])c1O | 10.5 | 0.1 | 55.6* | 2.0 | 1.7 | -25.1 | 49.9* | 47.5*
C[C@H](CO)N1C[C@H](C)[C@@H](CN(C)C(=O)c2ccc3c(c2)OCO3)Oc2ncc(C#CCN(C)C)cc2C1=O | . | 3.8 | . | . | . | . | . | .
Cc1cc(N2CCN(c3ccccc3)CC2)nc(NCc2ccccc2)n1 | 11.0 | . | 75.7* | 42.6 | -1.5 | -6.9 | 32.5 | .

High-throughput results (PubChem BioAssay)
